These results are taken from paper PMC4336329 (PLoS ONE, 2015).

About 14,000 (4.5%) of roughly 310,000 compounds showed an effect of 50% or more. Effects have a minus sign here. The sample holds strong results, similar compounds and a random draw of the others, so the mix is not that of the screen.
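Note: peak tail current of the secondary pulse compared with the same well before compound.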

The target in the assay is human ether-à-go-go-related gene (hERG) potassium channel (human, UniProt Q12809). Nature of the assay: primary screen, population patch clamp on CHO cells stably expressing hERG; higher = less effect of the substance.
Chain of human ether-à-go-go-related gene (hERG) potassium channel (Q12809 whole entry, looked up): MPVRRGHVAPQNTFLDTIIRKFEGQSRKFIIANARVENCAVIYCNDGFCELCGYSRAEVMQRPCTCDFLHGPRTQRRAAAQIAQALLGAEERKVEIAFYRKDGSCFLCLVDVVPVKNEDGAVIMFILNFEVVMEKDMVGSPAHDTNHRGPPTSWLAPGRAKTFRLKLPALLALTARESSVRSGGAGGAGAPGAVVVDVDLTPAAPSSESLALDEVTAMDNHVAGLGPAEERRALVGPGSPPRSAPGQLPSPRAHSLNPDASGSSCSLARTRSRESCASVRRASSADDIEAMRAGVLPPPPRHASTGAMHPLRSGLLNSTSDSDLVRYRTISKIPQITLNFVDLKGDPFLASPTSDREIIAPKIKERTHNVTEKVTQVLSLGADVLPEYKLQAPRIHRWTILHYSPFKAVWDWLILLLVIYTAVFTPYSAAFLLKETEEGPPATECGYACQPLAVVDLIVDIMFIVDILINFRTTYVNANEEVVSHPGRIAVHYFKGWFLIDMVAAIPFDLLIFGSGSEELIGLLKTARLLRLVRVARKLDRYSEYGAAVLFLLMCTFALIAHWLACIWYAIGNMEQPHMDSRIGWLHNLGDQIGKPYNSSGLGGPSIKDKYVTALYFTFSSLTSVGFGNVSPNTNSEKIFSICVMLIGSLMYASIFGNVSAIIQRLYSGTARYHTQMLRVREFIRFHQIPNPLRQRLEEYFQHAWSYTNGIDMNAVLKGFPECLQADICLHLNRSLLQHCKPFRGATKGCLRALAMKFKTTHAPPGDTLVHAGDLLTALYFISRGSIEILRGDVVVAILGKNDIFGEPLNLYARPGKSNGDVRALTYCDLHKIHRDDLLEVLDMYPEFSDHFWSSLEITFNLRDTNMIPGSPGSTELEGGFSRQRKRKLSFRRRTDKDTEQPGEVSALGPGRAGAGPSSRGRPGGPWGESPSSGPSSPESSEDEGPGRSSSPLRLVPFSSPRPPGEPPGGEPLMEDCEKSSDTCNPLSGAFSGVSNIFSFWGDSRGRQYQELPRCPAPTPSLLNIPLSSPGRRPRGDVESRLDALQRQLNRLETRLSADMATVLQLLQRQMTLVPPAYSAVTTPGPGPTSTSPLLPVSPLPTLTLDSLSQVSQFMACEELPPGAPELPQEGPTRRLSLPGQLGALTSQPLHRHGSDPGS
In the case of `COc1ccccc1NS(=O)(=O)c1cc(C(=O)NCC(c2ccc(F)cc2)N2CCOCC2)ccc1C` (stereo not drawn), the “hERG current change (%, negative = inhibition) at 10uM” value amounted to -19.1%.

Take `CCCCCCSc1cc(C)nc2ncnn12`: the “hERG current change (%, negative = inhibition) at 10uM” value is -42.9%.

In the case of `O=C(CN1C(=O)c2cccc3cccc1c23)NCc1ccc2c(c1)OCO2`, the “hERG current change (%, negative = inhibition) at 10uM” value was -13.2%.

As to `COc1ccc(CCNC(=O)c2cc3c(=O)n4ccccc4nc3n(C3CCCCC3)c2=N)cc1OC`, the “hERG current change (%, negative = inhibition) at 10uM” value is reported as -76.6%.

In the case of `CC(=O)c1ccc(N2CCN(C(=O)c3cc(-c4ccncc4)nc4ccc(Br)cc34)CC2)cc1`, the “hERG current change (%, negative = inhibition) at 10uM” value is recorded as -42%.

On to `Cc1cc(C)c(S(=O)(=O)NCC(c2cccnc2)N2CCN(Cc3ccccc3)CC2)c(C)c1` (stereo not drawn), for which the “hERG current change (%, negative = inhibition) at 10uM” value is on record as -69.5%.

With `COc1cc(CN2CCN(c3ccccc3F)CC2)c([N+](=O)[O-])cc1OC`, the “hERG current change (%, negative = inhibition) at 10uM” value was -27.4%.

For the compound `Cn1c(=O)c2ccccc2n(CC(=O)NC2CCCC2)c1=O`, the “hERG current change (%, negative = inhibition) at 10uM” value is given as 9.82%.

`Cn1nc(C(=O)Nc2ccccc2N2CCOCC2)ccc1=O`: the “hERG current change (%, negative = inhibition) at 10uM” value was -24.4%.

In the case of `CCCCn1c(SCC(=O)NC(C)(C)C)nnc1-c1ccco1`, the “hERG current change (%, negative = inhibition) at 10uM” value is -1.57%.

Regarding `O=C(C1CCCCC1)N1CCC(c2nc3ccccc3[nH]2)CC1`, the “hERG current change (%, negative = inhibition) at 10uM” value was -5.51%.

For the compound `CCOC(=O)c1[nH]cnc1C(=O)N[C@@H](C)c1ccccc1`, the “hERG current change (%, negative = inhibition) at 10uM” value is on record as -5.33%.

Regarding `COc1ccc(C2(C(=O)Nc3ccc(C)c(C)c3)CCOCC2)cc1`, the “hERG current change (%, negative = inhibition) at 10uM” value is 6.97%.

On to `O=C(Cc1ccc(Cl)cc1)N/N=C/c1ccncc1`, for which the “hERG current change (%, negative = inhibition) at 10uM” value came out at -27.3%.

Turning to `Cc1ccccc1OCCCCN1CCCCC1`, the “hERG current change (%, negative = inhibition) at 10uM” value was 12.6%.

For the compound `CCN1CCCC1CNS(=O)(=O)c1ccc(F)c(Cl)c1` (stereo not drawn), the “hERG current change (%, negative = inhibition) at 10uM” value is reported as 9.12%.

Consider `O=C(NCCCO)C(=O)NCC1OCCCN1S(=O)(=O)c1cccs1` (stereo not drawn), for which the “hERG current change (%, negative = inhibition) at 10uM” value was -10.6%.

With `COc1ccc(C(=O)C2CCCN(C(=O)C3CCOCC3)C2)c(C)c1` (stereo not drawn), the “hERG current change (%, negative = inhibition) at 10uM” value was 27%.

For the compound `Cc1cc(NC(=O)c2ccc3nc(-c4ccccc4)c(-c4ccccc4)nc3c2)no1`, the “hERG current change (%, negative = inhibition) at 10uM” value was 6.59%.

As to `CCOC(=O)c1cc2sccc2n1CCCN1C(=O)c2ccccc2C1=O`, the “hERG current change (%, negative = inhibition) at 10uM” value is reported as 6.01%.

For the compound `CCC(=O)Oc1ccc2c(c1)OC1(OC(C)=O)OC(C)CC1=C2C` (stereo not drawn), the “hERG current change (%, negative = inhibition) at 10uM” value is reported as -5.19%.

Take `Cc1cc(S(=O)(=O)NC(C)C)ccc1OCC(=O)N1CCN(Cc2ccc3c(c2)OCO3)CC1`: the “hERG current change (%, negative = inhibition) at 10uM” value is given as -27.6%.

Take `CCOc1cc(CN2CCN(c3ncccn3)CC2)ccc1OC`: the “hERG current change (%, negative = inhibition) at 10uM” value came to -4.8%.

For the compound `CC(C)C(=O)NNC(=O)c1csc(CS(=O)(=O)c2ccc(Cl)cc2)n1`, the “hERG current change (%, negative = inhibition) at 10uM” value amounted to -1.62%.

Consider `O=C(Oc1coc(CSc2ncccn2)cc1=O)c1ccccc1[N+](=O)[O-]`, for which the “hERG current change (%, negative = inhibition) at 10uM” value is given as 14.4%.

`CC(=O)c1cc(NC(=O)c2ccccc2)c(=O)oc1/C=C/N(C)C`: the “hERG current change (%, negative = inhibition) at 10uM” value was found to be -12.1%.

Regarding `Cc1cc(C)c(OCC(=O)Nc2cccc(O)c2)cc1C`, the “hERG current change (%, negative = inhibition) at 10uM” value is 10.9%.

For `CCc1nnc(NC(=O)CN2CCN(Cc3cccc(Cl)c3)CC2)s1`, the “hERG current change (%, negative = inhibition) at 10uM” value is recorded as -8.15%.

As for `COc1ccc(Nc2nc(N)nc(CN3CCN(c4ccc(F)cc4)CC3)n2)cc1`, the “hERG current change (%, negative = inhibition) at 10uM” value was -69.5%.

For the compound `CCn1c(SCC(=O)N/N=C/c2ccccc2OCC(=O)O)nnc1-c1ccc(C)cc1`, the “hERG current change (%, negative = inhibition) at 10uM” value is on record as 3.57%.

Consider `O=C(NCCOc1ccc(Cl)cc1)c1cccc(S(=O)(=O)N2CCCC2)c1`, for which the “hERG current change (%, negative = inhibition) at 10uM” value is recorded as -51.8%.

As to `Cc1ccc(CNC(=O)c2ccccc2NS(=O)(=O)c2ccc(Cl)nc2)cc1`, the “hERG current change (%, negative = inhibition) at 10uM” value is recorded as 12.6%.

Regarding `COc1ccc(Cc2noc(CN3CCCN(Cc4ccc(F)cc4)CC3)n2)cc1OC`, the “hERG current change (%, negative = inhibition) at 10uM” value is -60.8%.

On to `O=C(O)CCCC(=O)N1CCN(c2nc(-c3ccccc3)c3ccccc3n2)CC1`, for which the “hERG current change (%, negative = inhibition) at 10uM” value is 1.86%.

As to `COCCCN(C(=O)c1cc(C)oc1C)c1c(N)n(CC(C)C)c(=O)[nH]c1=O`, the “hERG current change (%, negative = inhibition) at 10uM” value is 7.78%.

Take `Cn1c(=O)[nH]c(=O)c2c1nc(CN(Cc1ccccc1)Cc1ccccc1)n2CCN1CCOCC1`: the “hERG current change (%, negative = inhibition) at 10uM” value is recorded as -16.6%.

With `O=Cc1ccnc(-c2ccc(OC(=O)c3ccco3)cc2)n1`, the “hERG current change (%, negative = inhibition) at 10uM” value is reported as 7.26%.

Regarding `O=C(CCC1CCCN(C(=O)c2ccc3c(c2)OCO3)C1)NCc1ccc(F)c(F)c1` (stereo not drawn), the “hERG current change (%, negative = inhibition) at 10uM” value is -8.73%.

As for `CC(=O)Nc1nc(C(F)(F)F)cs1`, the “hERG current change (%, negative = inhibition) at 10uM” value is 7.96%.

As to `Fc1ccccc1C(c1nnnn1Cc1ccc2c(c1)OCO2)N1CCN(Cc2ccccc2)CC1` (stereo not drawn), the “hERG current change (%, negative = inhibition) at 10uM” value is recorded as -55.3%.

As for `CCN(CC)S(=O)(=O)c1ccc(-c2nnc(SCC(=O)Nc3nnc(C)s3)n2CC)cc1`, the “hERG current change (%, negative = inhibition) at 10uM” value was 12.2%.

Turning to `CC(=O)Nc1ccc(S(=O)(=O)N[C@@H](C)C(=O)N2CCN(C/C=C/c3ccccc3)CC2)cc1`, the “hERG current change (%, negative = inhibition) at 10uM” value is listed as -31.8%.
